Measured values taken from PubChem BioAssay (Tox21).
Results filed as inconclusive are left out. Calls of active or inactive are those of the source. Calls come from the whole dose curve.
% is set by controls: 0 for no effect and ±100 for the full control effect.

What follows are compounds tested against Vitamin D3 receptor (Homo sapiens) (UniProt P11473) (assay: qHTS assay to identify small molecule agonists of the vitamin D receptor (VDR) signaling pathway (AID 743222)). Conditions: HEK293T VDR-UAS-bla, beta-lactamase FRET ratio, 16 h; series mostly up to 63.5 µM.
Sequence of Vitamin D3 receptor (Homo sapiens) (P11473 whole entry, looked up): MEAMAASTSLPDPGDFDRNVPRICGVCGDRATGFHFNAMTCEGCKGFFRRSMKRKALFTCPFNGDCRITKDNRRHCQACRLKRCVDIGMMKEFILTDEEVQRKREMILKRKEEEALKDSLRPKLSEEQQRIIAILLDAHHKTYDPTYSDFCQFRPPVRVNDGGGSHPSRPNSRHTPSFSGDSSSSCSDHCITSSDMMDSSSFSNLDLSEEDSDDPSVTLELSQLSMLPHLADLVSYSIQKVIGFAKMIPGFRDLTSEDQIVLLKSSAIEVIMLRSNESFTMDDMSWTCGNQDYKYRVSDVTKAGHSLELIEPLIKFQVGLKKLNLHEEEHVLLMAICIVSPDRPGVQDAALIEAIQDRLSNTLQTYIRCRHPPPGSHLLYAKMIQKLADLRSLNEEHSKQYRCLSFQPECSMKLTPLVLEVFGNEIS
Text: National Center for Advancing Translational Sciences [NCATS]
NIH Chemical Genomics Center [NCGC]
U.S. Environmental Protection Agency [EPA]
National Institutes of Environmental Health Sciences [NIEHS]
National Toxicology Program [NTP]
U.S. Food and Drug Administration [FDA]
The vitamin D receptor (VDR), a member of nuclear hormone receptor superfamily, plays a critical role in calcium homeostasis and bone metabolism. It is also involved in cell differentiation and growth, and thrombogenicity.
Tox21 Assay Protocol Summary:
VDR-bla cells were dispensed at 2,000 cells/6 uL/well into black wall/clear-bottom 1536-well plates using a Multidrop Combi (Thermo Fisher Scientific, Waltham, MA) dispenser. After the assay plates were incubated at a 37C and 5% CO2 for 4 h, 23 nL of compounds dissolved in DMSO, positive controls or DMSO only was transferred to the assay plate by a Pintool station (Kalypsys, San Diego, CA). The plates were incubated at 37C and 5% CO2 for 16 h. After 1 uL of LiveBLAzerTM B/G FRET substrate was added using a Bioraptr Flying Reagent Dispenser (FRD) workstation (Beckman Coulter, Indianapolis, IN, USA), the plates were incubated at room temperature for 2 h, and fluorescence intensity was measured by an Envision plate reader (PerkinElmer, Shelton, CT).
With `CC(=O)NNc1ccccc1` the outcome was “inactive”.
For `O=C(O)C(F)(F)C(F)(F)C(F)(F)C(F)(F)C(F)(F)C(F)(F)C(F)(F)C(F)(F)F`, the outcome was “inactive”.
For `Cc1ccc2c(C)cccc2c1`, the outcome was “inactive”.
With `C=CCOCC1CO1` (stereo not given) the outcome was “inactive”.
In the case of `CC[N+]1(CCOC(=O)C(O)(c2ccccc2)c2ccccc2)CCCCC1`, the outcome is reported as “inactive”.
In the case of `CCOC(=O)NC(O)C(Cl)(Cl)Cl` (stereo not given), the outcome is reported as “inactive”.
`Cc1nnc(-c2ccccc2)c(=O)n1N` was tested, and the outcome was “inactive”.
For `CCCCC(CC)CO[N+](=O)[O-]` (stereo not given), the outcome was “inactive”.
For `SCc1ccccc1`, the outcome was “inactive”.
For `O=C(O)CCCOc1ccc(Cl)cc1Cl`, the outcome was “inactive”.
In the case of `Nc1ccccc1C(=O)OCC(O)CO` (stereo not given), the outcome is reported as “inactive”.
With `NNCCO` the outcome was “inactive”.
In the case of `CCCBr`, the outcome is reported as “inactive”.
`C=C(C)C(=O)OCCCCOC(=O)C(=C)C` was tested, and the outcome was “inactive”.
For `CCOP(=O)(SC(C)CC)N1CCSC1=O` (stereo not given), the outcome was “inactive”.
With `C=CCN1C[C@H](C)N([C@H](c2ccc(C(=O)N(CC)CC)cc2)c2cccc(OC)c2)C[C@H]1C` the outcome was “inactive”.
With `CCCCCCCCCCCCN=C(N)N` the activation was -0.533% [at 2.71 µM] (inactive).
With `Clc1ccccc1` the outcome was “inactive”.
With `O=C(O)C(Cl)(Cl)Br` the outcome was “inactive”.
With `CCCC(C)(COC(N)=O)COC(=O)NC(C)C` (stereo not given) the outcome was “inactive”.
With `CCCN(CCC)c1c([N+](=O)[O-])cc(C(C)C)cc1[N+](=O)[O-]` the outcome was “inactive”.
With `CCC(C)(C)c1ccc(O)c(C(C)(C)CC)c1` the outcome was “inactive”.
For `O=C(O)c1cc(Cl)ccc1Cl`, the outcome was “inactive”.
`Cc1nc2ccccc2c(=O)n1-c1ccccc1Cl` was tested, and the outcome was “inactive”.
For `O=S(=O)(c1ccccc1)c1ccccc1`, the outcome was “inactive”.
`CCC(C)Cl` (stereo not given) was tested, and the outcome was “inactive”.
`CCCCC(CC)COC(=O)c1c(Br)c(Br)c(Br)c(Br)c1C(=O)OCC(CC)CCCC` (stereo not given) was tested, and the outcome was “inactive”.
`Nc1c(Br)cc(Br)c2c1C(=O)c1ccccc1C2=O` was tested, and the outcome was “inactive”.
For `O=C(CCl)CCl`, the outcome was “inactive”.
With `COC(=O)C1(O)c2ccccc2-c2ccccc21` the outcome was “inactive”.
`O=[N+]([O-])O[C@H]1CO[C@H]2[C@@H]1OC[C@H]2O[N+](=O)[O-]` was tested, and the outcome was “inactive”.
In the case of `O=C(O)c1cc(I)cc(I)c1I`, the outcome is reported as “inactive”.
For `C[N+]1(CCF)[C@@H]2CC[C@H]1CC(OC(=O)C(O)(c1ccccc1)c1ccccc1)C2` (stereo not given in full), the outcome was “inactive”.
For `CCOP(=S)(OCC)SCSc1cc(Cl)ccc1Cl`, the outcome was “inactive”.
`Nc1cc(Cl)cc(C(=O)O)c1Cl` was tested, and the outcome was “inactive”.
In the case of `OCCSSCCO`, the outcome is reported as “inactive”.
In the case of `CNC(=O)Oc1cccc(N=CN(C)C)c1`, the outcome is reported as “inactive”.
With `O=C=NC1CCCCC1` the outcome was “inactive”.
`C1CCNCC1` was tested, and the outcome was “inactive”.
In the case of `ClCc1ccccc1Cl`, the outcome is reported as “inactive”.
